“And” between values parts separate entries of the source, which are not always exact repeats. Equal values may be shown once. The whole screen tested about 1,500 compounds, of which about 100 (6.7%) were called active. About 7% were inconclusive and are not listed. This is one part of a sample in which actives are shown more often than they occur. The call rests on the fitted dose curve; in most records, active means well fitted inhibition curve with a large enough effect; inconclusive means small, poorly fitted or top-dose-only effect, or effect the other way; inactive means flat fitted curve, though single readings scatter.
Molecular target: Runt-related transcription factor 1 (Homo sapiens) + Core-binding factor subunit beta (Homo sapiens) (UniProt Q01196+Q13951)
Experiment: qHTS Assay for Compounds Blocking the Interaction Between CBF-beta and RUNX1 for the Treatment of Acute Myeloid Leukemia: Hit Validation; further: nearly all actives have a fitted effect of over 60% in size
Settings: AlphaScreen CBFb-His/RUNX1-biotin binding; series mostly up to 59.8 µM; activity, negative = inhibition: at the top concentration
Summary of the method: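 Compounds were added to a premixed CBF-beta-His/RUNX1-biotin complex (30 nM each, 20 min) for 15 min. Nickel and streptavidin AlphaScreen beads followed for 90 min at room temperature, with emission at 440 nm […].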
On the % scale 0 is the no-effect control and ±100 the full control effect; potency means the concentration at half of the fitted maximal effect.

Runt-related transcription factor 1 (Homo sapiens) + Core-binding factor subunit beta (Homo sapiens), sequence (Q01196 whole entry, looked up): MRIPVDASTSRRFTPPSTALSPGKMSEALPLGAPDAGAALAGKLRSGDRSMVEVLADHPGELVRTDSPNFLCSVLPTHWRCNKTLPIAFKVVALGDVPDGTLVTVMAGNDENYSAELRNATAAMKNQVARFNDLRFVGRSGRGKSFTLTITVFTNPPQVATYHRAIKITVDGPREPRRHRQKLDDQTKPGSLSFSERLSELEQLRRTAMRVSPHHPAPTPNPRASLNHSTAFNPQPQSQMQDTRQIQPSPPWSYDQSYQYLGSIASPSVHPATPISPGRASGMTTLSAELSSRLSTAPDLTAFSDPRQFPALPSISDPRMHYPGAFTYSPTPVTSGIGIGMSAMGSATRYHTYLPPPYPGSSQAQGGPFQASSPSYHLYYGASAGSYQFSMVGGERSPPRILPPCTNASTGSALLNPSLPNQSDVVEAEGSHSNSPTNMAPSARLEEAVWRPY
Runt-related transcription factor 1 (Homo sapiens) + Core-binding factor subunit beta (Homo sapiens), sequence (Q13951 whole entry, looked up): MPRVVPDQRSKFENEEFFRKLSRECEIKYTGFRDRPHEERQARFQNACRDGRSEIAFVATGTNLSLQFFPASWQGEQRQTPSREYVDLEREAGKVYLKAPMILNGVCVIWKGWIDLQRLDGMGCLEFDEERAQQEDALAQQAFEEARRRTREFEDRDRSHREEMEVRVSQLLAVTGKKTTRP

activity, negative = inhibition, inactive:
COc1cc(C2C(C#N)=C(N)OC3=C2C(=O)CC(C)(C)C3)ccc1OCCN1CCOCC1 (stereo unspecified) -3.79%
Cc1cc(NC(=O)c2c(-c3c(F)cccc3Cl)noc2C)no1 -7.12%
Cc1ccc(C)c(C(=O)CCC(=O)O)c1 -2.23%
CC(C)(C)C(=O)Nc1ccc(NC(=O)C(C)(C)C)cc1 10.3%
O=S(=O)(c1ccc(C(F)(F)F)cc1)N1CCCN(c2ccc(C(F)(F)F)cn2)CC1 -5.62%
Cc1ccc(Cn2c(N/N=C/c3ccncc3)nc3c2c(=O)n(C)c(=O)n3C)cc1 -3.34%
C[N+](C)(C)CCCN(Cc1ccc2c(c1)OCO2)C(=O)NC1CCCCC1 -8.77%
CCOC(=O)CC(=O)CSc1nc(CC)c(C)cc1C#N -13.7%
CC(=O)C1C(=O)CC(c2ccc(Cl)cc2)CC1=O (stereo unspecified) -0.716%
CCOC(=O)C1(C)C=C(Nc2cccc(OC)c2)C(=O)N1c1ccccc1 (stereo unspecified) -13%
COC(=O)c1cccnc1Oc1ccccc1 -13.6%
CC(C)N(CCn1cnc2c([nH]c3ccccc32)c1=O)C(C)C 1.42%
Cc1oc(S(=O)(=O)N(C)C)cc1C(=O)Nc1ccc(Cl)cc1 -5.12%
Cc1onc(-c2c(F)cccc2Cl)c1C(=O)N=C(N)N1CC(C)OC(C)C1 (stereo unspecified) -0.719%
CC(=O)Nc1nnc(CSCc2ccc(F)cc2)s1 -1.58%
CCOc1cc(/C=N/n2c(C)nnc2C)ccc1O -4.6%
C/C(=N\O)c1c(O)cc(-c2ccccc2)n(-c2ccccc2)c1=O -1.85%
COC(=O)CC1C(=O)NC(C)=C1C(=O)OC (stereo unspecified) -12.4%
Clc1ccccc1/C=C/c1nc(-c2ccccn2)no1 -23.2%
C/C(O)=C(\C#N)P(=O)(c1ccccc1)c1ccccc1 10.4%
COc1ccc(Oc2ccc(-c3ccn[nH]3)cc2)cc1 -8.28%
O=P(O)(O)c1cc(-c2ccccc2)oc1-c1ccccc1 0.0456%
CC1=NN(c2nc3ccccc3s2)C(O)(C(F)(F)F)C1 (stereo unspecified) -0.882%
Oc1ccc(NC(=S)Nc2ccccc2)cc1 -3.44%
CCOC(=O)c1nnn2c1nc(N1CCN(C)CC1)c1ccccc12 -4.29%
COc1ccccc1NC(=S)NCC1CCC(CNC(=S)Nc2ccccc2OC)CC1 (stereo unspecified) -2.72%
CC(=O)NCC1(O)CCCC(C)C1 (stereo unspecified) -8.56%
CC(=O)NNC(=S)Nc1cccc(F)c1 -2.31%
c1cnc2ccc3ncccc3c2c1 -19.2%
Cc1onc(-c2c(F)cccc2Cl)c1C(=O)Nc1ccccc1N1CCOCC1 -11.4%
O=C(CN1CCN(C(c2ccccc2)c2ccccc2)CC1)N1N=CCC1c1ccccc1 (stereo unspecified) -5.94%
Cc1ccc2[nH]cc(CCNC(=O)/C=C/c3ccco3)c2c1 -14.3%
COc1ccc(/C(C)=N/NC(=O)Cn2nc([N+](=O)[O-])cc2C)cc1 -7.96%
Nn1c(SCC(=O)Nc2ccc(S(N)(=O)=O)cc2)nnc1C(F)(F)F 4.8%
COC(=O)c1ccc(Cn2cc([N+](=O)[O-])cn2)cc1 -7.08%
N#Cc1ccc(S(=O)(=O)N2CCCN(c3ccc(C(F)(F)F)cn3)CC2)cc1 3.3%
COc1ccc(NC(=O)c2cccs2)cn1 4.88%
c1ccc(-n2ncc3cccnc32)cc1 8.29%
CCCCC(=O)Nc1ccc(NC(=S)NC(=O)c2ccco2)cc1OC -5.89%
C=C(C)C(=O)Nc1cccnc1Oc1ccc(F)cc1F -0.381%
COC(=O)c1cc(NS(=O)(=O)c2ccc(F)cc2)ccc1N1CCOCC1 0.969%
N#Cc1c(-c2ccccc2Cl)c2c([nH]c1=O)-c1ccccc1OC2 4.48%
NC(=O)c1cccnc1Oc1ccc(Cl)cc1 -13%
CC(C)(C)N1CCC1C(N)=O (stereo unspecified) 12.6%
CCCCC1C2C(=O)N(c3ccc(C)cc3)C(=O)C2ON1c1ccccc1 (stereo unspecified) -2.92%
O=C(Nc1ccc(Cl)cc1)Nc1ccc(C(=O)N2CCOCC2)cc1 -1.96%
CC(=O)c1cc(O)c2ccccc2c1O -21.8%
C=CCNC(=S)Nc1c(C(=O)OC)[nH]c2cc(OC)ccc12 -6.58%
CSC(=Nc1ccccc1)Nc1ccccc1 -0.945%
COc1ccccc1NC(=O)Nc1sccc1-c1nc2ccccc2s1 -17.1%
CCOC(=O)N1CCN(CC(=O)Nc2sc(CC)cc2C(=O)c2ccc(OC)cc2)CC1 -13.8%
CCCCNC(=O)NCCN1CCOCC1 0.241%
O=C(OCC(O)COC(=O)c1cccnc1)c1cccnc1 0.481%
COc1cc(/C=N/Nc2ccc(S(N)(=O)=O)cc2[N+](=O)[O-])cc(OC)c1O -20.2%
CCC1(C)N=C(N)Nc2nc3cc(C)c(C)cc3n21 (stereo unspecified) -2.57%
O=C1CCCN1CCCNC(=S)Nc1ccccc1 -7.84%
Cc1cc(C)nc(N2N=C(C(F)(F)F)CC2=O)n1 2.96%
Clc1ccc(-c2ccccc2)nn1 -1.75%
CCCCc1cc(=O)oc2c(C)c(OCc3nn[nH]n3)ccc12 -4.17%
COc1ccc(/C=N/NC(=O)c2ccco2)cc1OCc1ccccc1 -0.527%
O=C(CC1NCCNC1=O)NC1Cc2ccccc2C1 (stereo unspecified) 9.2%
Cc1ccc(-c2nn[nH]n2)cc1Cl 0.848%
COc1ccc(Oc2ncccc2[N+](=O)[O-])cc1 -4.02%
CC(C)(C)OC(=O)N1CCCN(C(=O)Nc2ccccc2)CC1 0.141%
O=C(O)c1ccccc1C1Nc2ccccc2C(=O)N1CCCN1CCOCC1 (stereo unspecified) -13.6%
CNC(=O)C(=O)N/N=C/c1cccnc1 26.6%
Cc1onc(-c2c(F)cccc2Cl)c1C(O)c1ccc(F)cc1 (stereo unspecified) 7.39%
CCOC(=O)c1cnc2c(C(=O)OCC)cnn2c1N -0.993%
CNC(=O)/C(C#N)=C1\SC(Cc2ccc(F)cc2)C(=O)N1c1ccccc1C (stereo unspecified) -0.028%
CCOc1ccc(Nc2nc(N)nc(CSC(=S)N3CCOCC3)n2)cc1 -12.1%
Cc1onc(-c2c(Cl)cccc2Cl)c1NC(=O)NC1CCSC1 (stereo unspecified) -3.96%
Cn1c(=O)c2c(Nc3ccc(F)cc3)cc(=O)n(-c3ccccc3)c2n(C)c1=O -4.15%
CCOC(=O)c1c(C)n(C)c2ccc(OC)c(NC(=O)CCN3CCC(Cc4ccccc4)CC3)c12 -15.5%
Cc1ccc(CN(C(=O)c2cc(=O)c3cc(C)cc(C)c3o2)C2CCS(=O)(=O)C2)cc1 (stereo unspecified) 4.59%
CC(C)(C)c1ccc(NC(=S)NCc2cccnc2)cc1 -3.62%
Cc1c(C(=O)/C=C/N(C)C)nnn1-c1ccc(Cl)c(Cl)c1 4.52%
CCN(CCS(=O)(=O)c1ccc(Cl)cc1)C(=O)Nc1ccccc1 -4.65%
C=CCn1c(=O)c2ccccc2n2nnc(C(=O)OCC)c12 1.03%
NNC(=O)c1ccc(COc2ccc([N+](=O)[O-])cc2)o1 -7.53%
CCNC(=O)COC(=O)c1cc(S(=O)(=O)N2CCCCC2)ccc1C -10.6%
CCOC(=O)/C(C#N)=C/Nc1cc(F)ccc1C -3.99%
CCn1c(NC(=O)C(C)C)c(-c2cccs2)c(=O)c2ccccc21 -7.71%
Cc1nc(C)c(-c2ccnc(/N=C/NO)n2)s1 -3.29%
C=CCOc1c(CCC)cc(CCC)cc1C(N)=O -2.85%
CCOC(=O)CN1NC2(CCCCCC2)NC1=S -2.8%
COc1ccc(CCn2cnc3c([nH]c4ccccc43)c2=O)cc1 -4.1%
Cc1onc(-c2ccccc2)c1C(=O)NC(=S)NNC(=O)c1ccco1 -9.63%
C=C(C)C(=O)Nc1cccnc1Oc1ccc(F)cc1 -1.27%
COc1ccccc1C1CCN(C(=O)c2cccs2)CC1 1.84%
O=[N+]([O-])c1ccccc1CSc1ccccn1 1.85%
Cc1[nH]ncc1-c1ccccc1Cl 2.43%
COc1cccc(/C=N/NC(=O)C(C)Cn2cnc3ccccc32)c1 (stereo unspecified) -0.552%
Cc1ccncc1C(N)=O -0.629%

Potency, active:
Nc1nc(-c2ccccc2)c(N=Nc2ccc(Cl)cc2)s1 13.7 µM
Oc1ccc(/C=N/NC(=S)Nc2cccnc2)c(O)c1O 1.26 µM
O=C(O)c1cccnc1C(=O)O 14.1 µM
CC/C(=C(\c1ccccc1)c1ccc(OCCN(C)C)cc1)c1ccccc1 24.4 µM
COc1ccc(Oc2nc(-c3ccccn3)ncc2OC)cc1 12.6 µM
CCCC(=O)c1cc(O)c(O)cc1O 4.47 µM
CC1=NN(c2ccccc2)C(=O)/C1=C/C=C/c1ccc(N(C)C)cc1 1.12 µM
COCc1cc(O)c(O)c(O)c1-c1c(COC)cc(O)c(O)c1O 0.631 µM
O=C(O)c1cc(O)c2c(c1)[C@H]([C@H]1c3cc(C(=O)O)cc(O)c3C(=O)c3c(O[C@@H]4OC(CO)C(O)C(O)C4O)cccc31)c1cccc(O[C@@H]3OC(CO)C(O)C(O)C3O)c1C2=O (stereo partly specified) 0.562 µM
O=c1cc2c(=O)oc3cc(O)c(O)oc3c2c(O)c1O 0.447 µM
c1cnc2c(c1)ccc1cccnc12 1.12 µM
Nc1ccc(N)c(C(=O)O)c1 0.794 µM
Cc1ccc(C)c(NC(=S)N(CCN(C)C)C(C)c2ccccn2)c1 (stereo unspecified) 4.86 µM
O=c1oc2c(O)c(O)cc3c(=O)oc4c(O)c(O)cc1c4c23 0.158 µM
O=C(NC(=S)NNC(=O)c1cnccn1)c1ccc(F)cc1 2 µM
CC(c1ccccn1)N(CCN(C)C)C(=S)Nc1cccc(F)c1 (stereo unspecified) 3.44 µM
CN=c1scc(-c2ccccc2F)n1/N=C/c1ccc(O)c(O)c1O 6.87 µM
COc1cc(/C=N/NC(=O)c2cncc(Br)c2)cc([N+](=O)[O-])c1O 2.82 µM
O=c1[nH]cc(I)cc1I 17.3 µM
Cc1ccccc1NC(=S)N(CCN(C)C)C(C)c1ccccn1 (stereo unspecified) 4.86 µM
c1ccc(-c2n[nH]c(-c3ccccn3)n2)nc1 1 µM and 708 nM
c1ccc(CSc2ccc(-c3ccccn3)nn2)nc1 2.51 µM
COc1ccccc1/C=C/C=N/n1c(-c2ccccn2)n[nH]c1=S 11.2 µM

Source: PubChem BioAssay AID504374 (National Center for Advancing Translational Sciences (NCATS), 2011)
